PubChem BioAssay (EPA / NIEHS)
The source holds several records for some structures; these can differ, active in one and inactive in another. Calls of active or inactive are those of the source. The calls were made as follows: active = hit-call score of the fitted dose curve at least 0.9, where 1 is the maximum; inactive = score below 0.9.

What follows are molecules tested on Fatty acid synthase (Homo sapiens) (UniProt P49327) (assay: LTEA_HepaRG_FASN: Life Technologies and Expression Analysis (LTEA) Assay for Fatty Acid Synthase (FASN) using HepaRG (AID 2283448)). Details: mRNA level, 48 h; actives raise or lower the signal.
Protocol: LTEA_HepaRG is a cell based, multiplexed-readout assay that uses HepaRG, a human liver cell line, with measurements taken at 48 hours after chemical dosing on a 96-well plate.LTEA_HepaRG_FASN is one of 102 assay component(s) measured in the LTEA HepaRG cell culture assay. It is a marker of Steatosis.Data from the assay component LTEA_HepaRG_FASN was analyzed into 1 endpoint. This assay endpoint, LTEA_HepaRG_FASN, was analyzed with bidirectional fitting relative to DMSO as the negative control and baseline of activity. Using a type of inducible reporter, measures of mRNA induction for gain or loss-of-signal activity can be used to understand regulation of transcription factor activity. To generalize the intended target to other relatable targets, this assay endpoint is annotated to the lyase intended target family, where the subfamily is fatty acid synthase.
A total of 1060 chemcials from the ToxCast library were tested in eight-point concentration-response experiments. Cell culture and cytotoxicity assays were conducted at Thermo Fisher Scientific's Custom Services facility (Madison, WI). A single lot of human HepaRG cells (Thermo Fisher Scientific, Frederick, MD) was used for the cell culture experiments. 96-well format collagen type I coated plates of human HepaRG cells were prepared using established methods. Briefly, cryopreserved HepaRG cells were thawed, plated at a density of approximately 100,000 cells/well in HepaRG Thaw, Plate, and General Purpose media (HPRG770, Thermo Fisher Scientific), and incubated for 48 hours. 0.5% DMSO was selected as vehicle control to balance the requisite need of DMSO in HepaRG cultures to maintain differentiation (for example, baseline metabolism, proportions of hepatocytes vs. cholangiocytes), while enabling further hepatic receptor pathway activation (for example, PXR and CAR) in response to chemical exposure. 48 hours after plating, the culture medium was replaced with HepaRG Serum-Free Incudtion Media. Cells were exposed to each test chemical in duplicate and maintained in CO2 incubators for another 48 hours. Chemical plates were thawed to room temperature and 200x concentrations of treatment groups were prepared. 8-point conentration-reponse curves were made with the highest exposure at 100 uM, followed by half-log dilutions, all in 0.5% DMSO. Each test plate contained variouse controls, induction positive controls (1mM phenobarbital), cytotoxicity positive controls ([…] aflatoxin B1), vehicle controls (0.5% DMSO), and total lysis controls (0.5% DMSO). Cell morphology images were taken using an Essen IncuCyte FLR automated microscope, with six 96-well plates imaged in about 24 minutes. Images were captured and exported and JPEG files. Spent culture media was transfered to black-well plates for the LDH assay, and remaining media was sorted at -80 C for later use. Cells were treated with RLT buffer and frozen until shipped for gene expression analysis. Total RNA was isolated from the cell suspension in 75 uL of Buffer RLT (Qiagen, Germantown, MD 20874) by Quintiles/Expression Analysis (Durham, NC) using a custom isolation procedure. Total RNA from each plate well was transferred to a preamplification plate. Fluidigm's 96.96 Dynamic ArrayTM (Fluidigm, Amsterdam, the Netherlands) technology was used for gene expression analyses by quantitative reverse transcription polymerase chain reaction (qRT-PCR, performed by Quintiles/Expression Analysis, Durham, NC)89. Standard TaqManTM Assays (Applied Biosystems/ThermoFisher Scientific, Foster City, CA) were used to assess the expression of 93 genes selected based on their selectivity and sensitivity to important hepatic receptors known to be modulated by environmental chemicals; importance in human hepatocyte functionality; and hepatotoxicity. […]

Sequence of Fatty acid synthase (Homo sapiens) (P49327 whole entry, looked up): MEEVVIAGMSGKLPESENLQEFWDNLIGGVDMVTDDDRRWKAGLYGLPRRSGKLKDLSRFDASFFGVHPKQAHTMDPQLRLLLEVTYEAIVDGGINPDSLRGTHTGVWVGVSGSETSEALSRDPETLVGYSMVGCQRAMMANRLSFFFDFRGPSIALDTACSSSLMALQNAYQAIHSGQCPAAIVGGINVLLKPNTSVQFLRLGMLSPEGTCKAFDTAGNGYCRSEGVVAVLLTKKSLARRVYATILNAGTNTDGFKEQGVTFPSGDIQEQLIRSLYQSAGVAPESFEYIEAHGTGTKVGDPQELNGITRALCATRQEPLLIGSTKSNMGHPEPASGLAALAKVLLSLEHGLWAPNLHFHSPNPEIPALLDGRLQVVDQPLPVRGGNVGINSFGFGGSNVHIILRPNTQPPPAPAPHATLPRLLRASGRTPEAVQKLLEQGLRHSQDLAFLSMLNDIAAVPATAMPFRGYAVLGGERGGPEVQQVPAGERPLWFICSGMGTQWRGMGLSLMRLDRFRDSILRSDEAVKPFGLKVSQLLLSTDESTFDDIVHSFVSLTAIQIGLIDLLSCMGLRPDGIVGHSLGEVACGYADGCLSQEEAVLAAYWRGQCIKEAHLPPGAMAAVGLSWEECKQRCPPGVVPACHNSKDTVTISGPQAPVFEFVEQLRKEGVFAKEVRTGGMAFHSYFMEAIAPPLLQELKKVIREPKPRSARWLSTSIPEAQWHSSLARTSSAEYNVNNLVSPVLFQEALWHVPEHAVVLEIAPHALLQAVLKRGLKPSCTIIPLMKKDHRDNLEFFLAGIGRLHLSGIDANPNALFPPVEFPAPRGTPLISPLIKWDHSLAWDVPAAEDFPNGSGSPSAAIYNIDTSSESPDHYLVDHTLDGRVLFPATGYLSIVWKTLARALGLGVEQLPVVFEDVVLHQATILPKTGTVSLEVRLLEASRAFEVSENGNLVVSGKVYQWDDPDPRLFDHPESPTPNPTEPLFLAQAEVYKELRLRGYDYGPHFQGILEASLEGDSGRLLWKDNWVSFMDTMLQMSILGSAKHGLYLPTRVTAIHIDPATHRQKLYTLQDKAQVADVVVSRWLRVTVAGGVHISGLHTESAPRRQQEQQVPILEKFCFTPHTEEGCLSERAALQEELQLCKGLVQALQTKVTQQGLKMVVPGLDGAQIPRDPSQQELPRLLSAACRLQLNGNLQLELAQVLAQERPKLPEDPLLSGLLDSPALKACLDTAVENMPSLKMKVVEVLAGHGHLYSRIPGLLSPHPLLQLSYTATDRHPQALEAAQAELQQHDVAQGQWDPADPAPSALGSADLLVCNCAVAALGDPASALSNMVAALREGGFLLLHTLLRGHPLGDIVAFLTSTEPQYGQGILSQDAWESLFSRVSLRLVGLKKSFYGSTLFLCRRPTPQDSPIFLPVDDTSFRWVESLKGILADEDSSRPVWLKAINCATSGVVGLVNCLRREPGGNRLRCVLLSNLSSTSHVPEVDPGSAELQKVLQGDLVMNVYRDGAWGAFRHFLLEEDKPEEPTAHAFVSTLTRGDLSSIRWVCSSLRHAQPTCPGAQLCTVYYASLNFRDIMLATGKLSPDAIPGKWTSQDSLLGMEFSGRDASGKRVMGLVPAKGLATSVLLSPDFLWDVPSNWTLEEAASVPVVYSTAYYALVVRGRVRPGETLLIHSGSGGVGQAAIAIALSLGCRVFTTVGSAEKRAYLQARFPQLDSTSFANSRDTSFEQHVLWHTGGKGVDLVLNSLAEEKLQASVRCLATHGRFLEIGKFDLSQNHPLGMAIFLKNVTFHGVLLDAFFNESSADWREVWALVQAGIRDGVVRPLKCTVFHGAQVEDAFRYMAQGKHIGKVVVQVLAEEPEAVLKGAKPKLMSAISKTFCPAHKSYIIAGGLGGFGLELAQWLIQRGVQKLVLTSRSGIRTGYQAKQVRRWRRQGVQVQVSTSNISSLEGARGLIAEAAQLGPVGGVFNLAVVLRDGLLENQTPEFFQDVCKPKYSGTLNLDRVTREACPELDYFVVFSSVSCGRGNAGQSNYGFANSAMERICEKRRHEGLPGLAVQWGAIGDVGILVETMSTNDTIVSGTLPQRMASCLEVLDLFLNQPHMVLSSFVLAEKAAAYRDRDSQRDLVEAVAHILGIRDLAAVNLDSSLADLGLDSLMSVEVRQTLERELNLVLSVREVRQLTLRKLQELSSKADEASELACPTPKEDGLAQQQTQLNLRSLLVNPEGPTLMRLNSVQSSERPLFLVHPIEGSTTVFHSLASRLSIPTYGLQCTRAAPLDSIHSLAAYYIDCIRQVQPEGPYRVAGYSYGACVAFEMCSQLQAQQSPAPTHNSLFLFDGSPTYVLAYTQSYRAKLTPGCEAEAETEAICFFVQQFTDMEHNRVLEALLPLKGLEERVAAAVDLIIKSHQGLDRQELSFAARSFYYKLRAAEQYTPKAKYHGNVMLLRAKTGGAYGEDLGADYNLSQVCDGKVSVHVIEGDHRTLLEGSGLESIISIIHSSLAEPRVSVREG

Row | Structure (SMILES) | AC50 | outcome
1 | O=C1C2(Cl)C3(Cl)C4(Cl)C(Cl)(Cl)C5(Cl)C3(Cl)C1(Cl)C5(Cl)C24Cl (stereo unspecified) | 93.5 µM (active) | –
2 | CC(C)(C)CC(C)(C)c1ccc(O)cc1 | – | inactive
3 | Cc1ccccc1N | – | inactive
4 | O=C(O)C(Cl)(Cl)Cl | – | inactive
5 | C=CC(=O)OCCCCCC(C)C | – | inactive
6 | CC(=O)[O][Hg][c]1ccccc1 | 2.25 µM (active) | –
7 | CCOP(=S)(OCC)Oc1nc(Cl)c(Cl)cc1Cl | – | inactive
8 | ClCC(Cl)CCl | – | inactive
9 | COc1cc(-c2ccc(N)c(OC)c2)ccc1N | 55.6 µM (active) | inactive
10 | C[C@]12CCC(=O)C[C@@H]1CC[C@@H]1[C@@H]2CC[C@]2(C)[C@@H](O)CC[C@@H]12 | – | inactive
11 | C[C@@H]1C[C@@H]([C@H](O)CC2CC(=O)NC(=O)C2)C(=O)[C@@H](C)C1 | 4.28 µM (active) | –
12 | CC(C)(C)c1cc(O)ccc1O | – | inactive
13 | O=C(Nc1ccc2[nH]ccc2c1)c1cc2cc(F)ccc2n1Cc1cccc(F)c1 | 24.3 µM (active) | –
14 | O=[N+]([O-])c1ccc(O)c([N+](=O)[O-])c1 | 13.1 µM (active) | –
15 | O=c1[nH]c(=O)[nH]c(=O)[nH]1 | – | inactive
16 | Oc1cccc2cccnc12 | – | inactive
17 | C=C(C)C(=O)[O][Sn]([CH2]CCC)([CH2]CCC)[CH2]CCC | – | inactive
18 | NC(=O)O | – | inactive
19 | ClC1(Cl)C2(Cl)C3(Cl)C4(Cl)C(Cl)(Cl)C5(Cl)C3(Cl)C1(Cl)C5(Cl)C24Cl (stereo unspecified) | 3.24 µM (active) | –
20 | CCC(=O)C(CC(C)N(C)C)(c1ccccc1)c1ccccc1 (stereo unspecified) | – | inactive
21 | Cn1sc(Cl)cc1=O | – | inactive
22 | CCC(C)(C)c1ccc(O)c(C(C)(C)CC)c1 | – | inactive
23 | CC(C)(OO)c1ccccc1 | – | inactive
24 | CN(C)N=O | – | inactive
25 | CCCCCCCCc1ccc(O)cc1 | – | inactive
26 | O=C(O)C(F)(F)C(F)(F)C(F)(F)C(F)(F)C(F)(F)C(F)(F)C(F)(F)C(F)(F)C(F)(F)C(F)(F)F | – | inactive
27 | O=C(O)C(F)(F)C(F)(F)C(F)(F)C(F)(F)C(F)(F)C(F)(F)F | – | inactive
28 | CCN1CCC2(CC1)COc1cc3c(cc12)N(C(=O)c1ccc(-c2ccc(-c4nnc(C)o4)cc2C)cc1)CC3 | 29.9 µM (active) | –
29 | CC12CC1(C)C(=O)N(c1cc(Cl)cc(Cl)c1)C2=O (stereo unspecified) | 5.61 µM (active) | –
30 | CCOP(=S)(OCC)SCSP(=S)(OCC)OCC | 90.8 µM (active) | –
